We go through 13 molecules from PubChem BioAssay (NCI).

This is part of a sample that, as a whole, favours compounds with a hit. Of some 83,000 tested, about 20% had one in any assay.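 Assay: single dose, 48 h. Readout: percent growth (0 = no net growth; negative = cell death). Active: <10.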 Unmarked numbers belong to inactive results. Calls of active or inactive are those of the source.

The test relates to HL-60(TB) leukemia. The test can be described thus: NCI-60 one-dose screen, 48 h (100 = growth as untreated, 0 = no growth, -100 = all killed). The conditions noted are these: 10 µM unless noted.
For the molecule `CCN(CC)c1ccc(/C=N/NC(=O)c2ccc(S(N)(=O)=O)cc2)c(O)c1`, the growth was 1.26% (active).
Then `CN1CCN(c2ccc(Nc3nc(NCCCNS(=O)(=O)c4cccc5ccccc45)c4sccc4n3)cc2)CC1`, with -45.2% (active); and `CCOC(=O)c1c(NC(=O)c2ccc(C(F)(F)F)cc2)sc2c3c(ccc12)OCN(C)C3`, with -27.6% (active); and `CCOC(=O)c1ccc(NC2=CC(=O)C(C)=C(C)C2=O)cc1`, with 53%.
With `NC(N)=Nc1ccc(Oc2cccc(NC(N)=Nc3ccc(Cl)c(C(F)(F)F)c3)c2)cc1`, the growth was 27.8%.
Then `CN(c1ccc(Br)cc1)S(=O)(=O)c1ccc(-c2cnc(C3CC3)o2)cc1`, with -25.1% (active); and `Cc1cc(=O)[nH]c(O)c1C#N`, with 100%.
Then `COc1cc(/C=N/n2cnc3oc(-c4ccccc4)cc3c2=N)cc(CN2CCN(C)CC2)c1O`, with 110%; and `COc1cc2oc(-c3cccc(C(=O)N[C@@H](CC(C)C)C(=O)OC(C)(C)C)c3)cc(=O)c2c(OC)c1OC`, with 76.8%; and `O=C(NCCNc1cc(-c2cn(-c3ccccc3)nc2-c2cccc(O)c2)ccn1)Nc1cc(C(F)(F)F)cc(C(F)(F)F)c1`, with 97%.
As for `CN1CCC(n2cc(Nc3ncc4c(=O)n(-c5c(Cl)cccc5Cl)cc(Br)c4n3)cn2)CC1`, the growth is -13.8% (active).
With `N#C/C(=C\c1ccc2ccccc2c1)C(=O)Nc1sc2c(c1C#N)CCC2`, the growth is 103%.
Consider `Nc1c(C(=O)c2ccccc2)sc2nc(-c3cnccn3)cc(-c3cccs3)c12`, for which the growth was 108%.
